# “And” between values parts separate entries of the source, which are not always exact repeats. Equal entries are not always repeated. About 83,000 compounds went through this panel and 20% of them were active in at least one assay; those are over-represented in the sample as a whole.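 96-well plates, one dose, 48 hours. Percent growth reported; active if below 10.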 The source made the active and inactive calls.
# Test system: MDA-MB-468 breast
# Assay: NCI-60 one-dose screen, 48 h (100 = growth as untreated, 0 = no growth, -100 = all killed)
# Settings: 10 µM unless noted
row,SMILES,growth
1,CCOC(=O)C1=CC(=O)CC(C)(C)O1,117% (inactive) and 108% (inactive)
2,CC(C)CCSc1nc(N)nc2nc[nH]c12,103% (inactive)
3,CCCSc1ccc2nc(NC(=O)OC)[nH]c2c1,-7.05% (active)
4,CCN1CCN(c2ccc(NC(=O)Nc3nc4ccc(-c5ccccc5OC)cc4s3)cc2)CC1,-76.7% (active)
5,CCCNC(=O)c1cn2ncnc(Nc3cc(C(=O)NC4CC4)ccc3C)c2c1C,73% (inactive)
6,COc1ccc(C(=O)/C=C/c2ccc(OCc3ccc(C)cc3)c(OC)c2)cc1OC,49.9% (inactive)
7,COc1cc2nc(-c3ccc(C(F)(F)F)cc3)cc(OCCCN3CCC(O)CC3)c2cc1OC,44% (inactive)
8,Cc1cc2c(C#N)n3c(c2cc1C)C(=O)C(c1ccccc1)Oc1ccccc1-3 (stereo not given),50% (inactive)
9,CCOC(=O)C1=C(COCCN)NC(C)=C(C(=O)OC)C1c1ccccc1Cl (stereo not given),17% (inactive)
10,Fc1ccc(-c2nnc(N3CCOCC3)c3ccccc23)cc1,98.8% (inactive)
11,CCOC(=O)c1c(Nc2ccccc2)nn2c(N)c(C#N)c(-c3ccc(OC)cc3)nc12,73.1% (inactive)
12,Cn1c([N+](=O)[O-])cnc1C=C1C(=O)c2ccccc2C1=O,51.3% (inactive)
13,COc1ccc(Nc2ncccc2C(=O)NCc2cn(Cc3cc(OC)cc(OC)c3)nn2)cc1,103% (inactive)
14,COc1ccc(CCO)cc1,101% (inactive)
15,COc1ccc(C2SC(C)C(=O)N2CCc2cccs2)cc1OC (stereo not given),48.1% (inactive)
16,CC[C@]12C=CCN3CC[C@@]4(c5ccc(OC)cc5N(C)[C@H]4[C@@](O)(C(=O)OC)[C@@H]1OC(=O)CCC(=O)O[C@H]1CC[C@H]4[C@@H]5CC[C@H]6CC(=O)CC[C@]6(C)[C@H]5CC[C@]14C)[C@@H]32,24.8% (inactive)
17,CCCCCCN(CCCCCC)c1ccc(/C=C2/SC(=O)NC2=O)c(C)c1,80.6% (inactive)
18,COC(=O)c1ccc(Cn2ccc(=O)[nH]c2=O)cc1,104% (inactive)
19,Cc1ccc(NC(=O)/C=C/c2ccc(OCCCOc3ccc4c(C)cc(=O)oc4c3)cc2)cc1,77.5% (inactive)
20,CCOC(=O)c1nn(C2CCCCO2)c2ccc(NC(=O)CSc3nc4ccccc4c(=O)[nH]3)cc12 (stereo not given),95.7% (inactive)

row,SMILES,growth
1,COc1ccc2oc3cc(NCCN(C)C)ccc3c(=O)c2c1,103% (inactive) and 88.7% (inactive)
2,CCOC(=O)c1ccc(NC2=CC(=O)C(C)=C(C)C2=O)cc1,13.8% (inactive)
3,COc1ccc(C2=CN3CC=CC3CC2=O)cc1 (stereo not given),95.3% (inactive)
4,COc1cc(-c2nc3ccccc3o2)cc(CN2CCN(c3ccccc3)CC2)c1O,76.3% (inactive)
5,N#Cc1ccc(-c2csc(Nc3ccc4nc5n(c(=O)c4c3)CCC5)n2)cc1,105% (inactive)
6,Cn1cc(-c2csc(-c3cn(C(=O)OC(C)(C)C)c4ccccc34)n2)c2ccnc(Cl)c21,44.8% (inactive)
7,NC(CS/C(Cl)=C/Cl)C(=O)O (stereo not given),-38.5% (active)
8,CCOC(CN1CCN(CC(C)C(=O)c2ccccc2)CC1)c1ccccc1 (stereo not given),87.2% (inactive)
9,O=C1C(Cl)=C(NCCCCCCNC2=C(Cl)C(=O)c3ccccc3C2=O)C(=O)c2ccccc21,89.2% (inactive)
10,COc1ccc(Cc2cc(-c3ccccc3C)n[nH]c2=O)cc1,91.1% (inactive)
11,COc1cccc2c1C(=O)c1c(O)c3c(c(O)c1C2=O)C[C@@](O)(/C(C)=N/NC(=O)c1cccc([N+](=O)[O-])c1)C[C@@H]3OC1CC(N)C(O)C(C)O1 (stereo not given in full),-18.9% (active)
12,N#CC1(C#N)C2=C(CCCC2)NC(c2c(F)cccc2Cl)C1(C#N)C#N (stereo not given),53% (inactive)
13,Nc1nccc(OCCO)n1,107% (inactive)
14,COc1ccc(-c2nc3sc4c(c3c(=O)[nH]2)CCCCCC4)cc1,98.5% (inactive)
15,CC(C)[C@H]1c2[nH]c3ccccc3c2C[C@H]2C(=O)N(CCCCCCC(=O)NO)CC(=O)N12,64.2% (inactive)
16,Cc1c(Cl)cccc1NC(=O)c1sc2nc3c(cc2c1N)C(=O)CCC3,48.6% (inactive)
17,COc1cccc(NC(=O)c2sc3nc(C)c(C(=O)c4ccccc4)cc3c2N)c1,62.1% (inactive)
18,CC(C)NC(=O)c1cc(-c2ccc(NC(=O)Nc3ccc(N4CCOCC4)c(C(F)(F)F)c3)cc2)nc2cccnc12,92.1% (inactive)
19,Cc1nc(NC(=O)NC2CCCCC2)sc1C(=O)NN,97.3% (inactive)
20,NC(=O)N1N=C(c2cc3ccccc3oc2=O)CC1c1cn(-c2ccccc2)nc1-c1ccc(Cl)cc1 (stereo not given),36.9% (inactive)

# From PubChem BioAssay (NCI)
